This is a sample that favours compounds with a hit; in the whole collection about 8.2% have one here.
KB-3-1 tox = KB-3-1 parental cell cytotoxicity; KB-3-1 viability, CellTiter-Glo ATP luminescence, 72 h; actives 1.4% (n = 400,000); AID 1347075; Potency, µM (series often up to 46.1 µM), usual class: cytotoxic; also: % is scaled to controls: 0 for no effect and ±100 for the full control effect; nearly all actives have a fitted effect of over 60% in size
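Parental KB-3-1 viability, qHTS format: 72 h compound exposure, 37 °C; CellTiter-Glo; media-only wells and DMSO plates as controls; concentration-effect fits on corrected data.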
MCF10A rereplic = induces DNA re-replication in MCF 10a normal breast cells; MCF 10A DNA re-replication, Hoechst nuclear intensity, 48 h; Potency, µM (doses to about 46.1 µM), for inactives: top-dose activity, positive = re-replication, most hits filed as activators; actives 2.9% (n = 350,000); also: % of control where 0% means no effect; nearly all actives have a fitted effect of over 50% in size
SW480 rerep = inducers of DNA re-replication in SW480 colon cancer cells; SW480 DNA re-replication, Hoechst DNA content imaging, 48 h; Potency, µM (series often up to 46.1 µM), for the others: at the top dose re-replication activation, usual class: activators; actives 1.8% (n = 340,000); AID 624297; also: % of control where 0% means no effect; nearly all actives have a fitted effect of over 55% in size
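Cells (250 per well) received 23 nL compound or DMSO by pin tool and were kept 48 hr at 37 C, 5% CO2. Nuclei were then stained with Hoechst for 40 min and scanned for DNA content.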
ELG1 DNA repair = ELG1-dependent DNA repair inhibition | HEK293T ELG1-luciferase reporter, luminescence, 16 h; DNA damage induced by 5-fluorouridine | Potency, µM (titrated, usually from 46.1 µM), for inactives: at the highest dose activity change, negative = inhibition, actives largely listed as inhibitors | actives 2.3% (n = 330,000) | AID 504467; also: % is scaled to controls: 0 for no effect and ±100 for the full control effect; nearly all actives have a fitted effect of over 55% in size
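In this reporter screen, reduction of luminescence relative to DMSO vehicle indicated activity. Compounds and 5-fluorouridine were added together to 2,000 cells per well, incubated for 16 hr at 37 °C, then developed with ONE-Glo.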
KB-V1 MDR tox = kills drug-selected multidrug resistant KB-V1 cells. Potency, µM (series often up to 46.1 µM), most hits filed as cytotoxic. actives 3.4% (n = 400,000). KB-V1 MDR cells viability, CellTiter-Glo, 72 h; also: % is scaled to controls: 0 for no effect and ±100 for the full control effect; nearly all actives have a fitted effect of over 60% in size
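Cytotoxicity toward P-gp-expressing KB-V1 cells was determined as loss of CellTiter-Glo luminescence after 72 h at 37 degrees C. Compounds were tested in quantitative HTS format across a concentration range, with curves fitted to normalized data.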
ELG1 FLuc counter = luciferase inhibition in cell-free luciferin readout for ELG1 hits; shares compounds with ELG1 DNA repair; Potency, µM (doses to about 46.1 µM), inactives show at the top dose activity change, negative = inhibition, most hits filed as inhibitors; actives 3% (n = 350); AID 624247; cell-free firefly luciferase luminescence counter-screen, ViewLux; also: % is scaled to controls: 0 for no effect and ±100 for the full control effect
ELG1 Luc conf = human ELG1 repair inhibition, luciferase-tagged ELG1 confirmation | shares compounds with ELG1 DNA repair | HEK293T ELG1-luciferase levels, luminescence; cells co-treated with 5-fluorouridine | Potency, µM (titrated, usually from 46.1 µM), for inactives: top-dose activity change, negative = inhibition, hits mostly inhibitors | actives 68% (n = 670) | AID 624248; also: % is scaled to controls: 0 for no effect and ±100 for the full control effect; nearly all actives have a fitted effect of over 55% in size
ELG1 MMS Luc = MMS-stimulated human ELG1 repair inhibition, confirmed; shares compounds with ELG1 DNA repair; HEK293T luciferase-tagged ELG1 level, MMS stimulated; Potency, µM (series often up to 46.1 µM), for the others: top-dose activity change, negative = inhibition, hits mostly inhibitors; actives 53% (n = 670); AID 624249; also: % is scaled to controls: 0 for no effect and ±100 for the full control effect; nearly all actives have a fitted effect of over 60% in size
ELG1 5-FU = confirmation of ELG1 repair inhibitors: viability with 5FU. shares compounds with ELG1 DNA repair. cell viability with 5-FU, ELG1-dependent repair. Potency, µM (highest dose often 46.1 µM), inactives show top-dose activity change, negative = viability loss, actives largely listed as cytotoxic. 670 tested, under 10 active;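 also: ELG1-luc HEK293T cells cotreated with 5-fluorouridine at 10 µM final; viability measured 16 h after compound addition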
ELG1 MMS viab = confirmation of ELG1 repair inhibitors: viability with MMS. shares compounds with ELG1 DNA repair. Cell viability with MMS, ELG1-dependent DNA repair. Potency, µM (series often up to 46.1 µM), inactives show at the top dose activity change, negative = viability loss, actives largely listed as cytotoxic. actives 33% (n = 670). AID 624251;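 also: ELG1-luc HEK293T cells co-treated with 10 µM MMS; viability read 16 h after compound addition; % is scaled to controls: 0 for no effect and ±100 for the full control effect; nearly all actives have a fitted effect of over 60% in size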
ELG1 unstim viab = affects unstimulated cell viability, ELG1 hit counter-screen; cell viability counter-screen, unstimulated, luminescence; actives 8% (n = 900); Potency, µM (series often up to 45.9 µM), for the others: at the top dose activity change, negative = loss of viability, usual class: cytotoxic; shares compounds with ELG1 DNA repair;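 also: compound exposure lasted 16 hours before reading; % is scaled to controls: 0 for no effect and ±100 for the full control effect; nearly all actives have a fitted effect of over 55% in size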
FLuc biochem = firefly luciferase inhibition counter-screen; shares compounds with ELG1 DNA repair; purified firefly luciferase, luminescence counter-screen; Potency, µM (top dose mostly 57.5 µM), for inactives: top-dose activity, negative = inhibition, most hits filed as inhibitors; actives 10% (n = 350); AID 624253; also: % is scaled to controls: 0 for no effect and ±100 for the full control effect
Active calls of the source: *; i = inactive; ? = inconclusive; . = no result shown; [ ] = another dose, or the depositor's remark. Calls follow the shape of the dose curve; as a rule, active = well fitted curve in the direction sought with a large enough effect; inconclusive = small, poorly fitted or top-dose-only effect, or another doubt; inactive = no such curve, though single readings can be large; an effect the other way counts as inactive or inconclusive. Potency is read from the fitted curve at half-maximal effect.

SMILES	KB-3-1 tox	MCF10A rereplic	SW480 rerep	ELG1 DNA repair	KB-V1 MDR tox	ELG1 FLuc counter	ELG1 Luc conf	ELG1 MMS Luc	ELG1 5-FU	ELG1 MMS viab	ELG1 unstim viab	FLuc biochem
Cn1c(=O)c2c(ncn2CC(=O)OCC(=O)Nc2ccc(F)cc2F)n(C)c1=O	i	0%	-8%	11%	i	.	.	.	.	.	.	.
CCOC(=O)C1CCCN(S(=O)(=O)c2cc3c4c(c2)CCC(=O)N4CCC3)C1 (centres undefined)	i	2%	-4%	-12%	?	.	.	.	.	.	.	.
COc1ccc(OCC(CO)N2CCN(c3ccccc3)CC2)cc1 (centres undefined)	i	15%	-4%	.	i	.	.	.	.	.	.	.
Cc1c(Cc2ccccc2)c(=O)oc2cc(OCC(=O)N3CCC(C(N)=O)CC3)ccc12	i	28%	-41%	0.82µM*	i	0%	?	28µM*	?	25µM*	-14%	?
COc1ccc([C@H]2CC(=O)C=C(c3cccc(Br)c3)C2)cc1	i	?	-2%	2%	i	.	.	.	.	.	.	.
O=C(Nc1ccc(Br)cc1)c1ccc(F)c(S(=O)(=O)N2CCN(c3ccccn3)CC2)c1	?	6%	13%	2.9µM*	?	-8%	32µM*	?	-11%	?	?	-15%
COc1ccc(CCNc2ncnc3sccc23)cc1OC	?	12%	-5%	0.29µM*	?	12%	?	0.28µM*	0%	0.4µM*	?	-10%
C[C@H](CO)N1C[C@H](C)[C@@H](CN(C)C(=O)Nc2ccc(C(F)(F)F)cc2)Oc2c(NC(=O)Nc3ccc4c(c3)OCO4)cccc2C1=O	i	28%	2%	0.58µM*	i	6%	2µM*	-18%	?	9%	-12%	?
CCOC(=O)CSc1ccc(S(=O)(=O)N2CCCCC2)cc1[N+](=O)[O-]	i	-1%	0%	0%	i	.	.	.	.	.	.	.
CN(C)CCCNC(=O)C[C@H]1C[C@H](C(=O)N2CCCCC2)[C@@]2(CCc3ccccc3)c3[nH]c4cc(-c5ccco5)ccc4c3CCN2C1=O	?	?	6%	?	?	.	.	.	.	.	.	.
CCOC(=O)c1c(C)oc2ncnc(Nc3cc(Cl)ccc3OC)c12	i	.	.	.	i	.	.	.	.	.	.	.
NC(=O)C1CCN(c2ccc(S(=O)(=O)N3CCC(Cc4ccccc4)CC3)cn2)CC1	?	?	-6%	?	?	.	-15%	2µM*	-10%	2.5µM*	?	.
COC(=O)C1=C(C)NC2=C(C(=O)CCC2)C1c1ccsc1 (centres undefined)	.	.	.	0%	.	.	.	.	.	.	.	.
CCOC(=O)c1c(C)[nH]c(C(=O)NNC(=O)c2ccccc2F)c1C	i	0%	2%	?	i	.	.	.	.	.	-9%	.
COc1ccc(/C=N/OCC(=O)Nc2cc(C)on2)cc1OC	i	8%	-4%	11%	?	.	.	.	.	.	.	.
CC(C)c1nc2sc3c(=O)n(N)cnc3c2c2c1COC(C)(C)C2	i	-1%	-6%	7%	i	-2%	?	-5%	?	3%	2%	-3%
COc1ccccc1-c1nnc(SCC(=O)Nc2ccc(Cl)cc2Cl)o1	i	-3%	-2%	-3%	i	.	.	.	.	.	.	.
COc1ccc2c(Sc3ccccc3)c(C(=O)NCc3cc(Br)ccc3OC)[nH]c2c1	i	.	.	.	i	.	.	.	.	.	.	.
CCn1c(SCC(=O)N2CC(C)OC(C)C2)nc2c([nH]c3ccccc32)c1=O (centres undefined)	i	11%	0%	3.3µM*	i	.	10µM*	-5%	?	20%	6%	.
C[C@H](NS(=O)(=O)c1ccc(Cl)cc1)C(=O)OCC(=O)NCCc1ccc(S(N)(=O)=O)cc1	i	-6%	-1%	.	?	.	.	.	.	.	.	.
Cc1ccc(S(=O)(=O)N(C)CC(=O)Nc2nc3ccccc3s2)cc1	i	?	6%	?	i	.	.	.	.	.	.	.
Cc1cc(=O)n2nc(N3CCC(C(=O)Nc4ccc(Br)c(C)c4)CC3)sc2n1	i	.	.	.	i	.	.	.	.	.	.	.
O=C1CCc2cc(NS(=O)(=O)c3ccccc3)cc3c2N1CC3	i	10%	-60%	28%	i	26%	.	.	.	.	3%	1%
Nc1n[nH]c(N)c1N=Nc1ccc2c(c1)OCO2	i	1%	2%	29%	?	.	.	.	.	.	.	.
Cc1c(CC(=O)N2CCN(C(=O)C3COc4ccccc4O3)CC2)c(=O)oc2c(C)c(O)ccc12 (centres undefined)	i	-20%	-3%	0.58µM*	i	-14%	4µM*	?	?	-2%	?	-4%
SMILES	KB-3-1 tox	MCF10A rereplic	SW480 rerep	ELG1 DNA repair	KB-V1 MDR tox	ELG1 FLuc counter	ELG1 Luc conf	ELG1 MMS Luc	ELG1 5-FU	ELG1 MMS viab	ELG1 unstim viab	FLuc biochem
COC(=O)C(NNc1ccccc1)(NC(=O)c1ccccc1F)C(F)(F)F (centres undefined)	i	12%	1%	17%	i	.	.	.	.	.	.	.
C=CCc1c(OC(C)=O)c2ccccc2n(C)c1=O	i	-1%	-3%	3.3µM*	i	.	?	7.1µM*	0%	10µM*	?	.
Cc1ccc2c(c1)sc1nc(=O)n(-c3ccc(Cl)c(Cl)c3)c(=O)n12	?	9%	-1%	?	i	7%	.	.	.	.	-2%	-3%
Cc1cccc(C)c1-n1nnnc1C1c2ccccc2C(=O)N1C1CC1 (centres undefined)	i	.	.	.	i	.	.	.	.	.	.	.
Cc1ccc(S(=O)(=O)c2nc(-c3ccco3)oc2SC(C)C)cc1	i	?	-3%	-1%	i	.	.	.	.	.	.	.
O=C(NCc1cccs1)c1cc(-c2ccccc2)on1	i	4%	0%	?	i	77%	.	.	.	.	-14%	?
